According to PubChem BioAssay (Tox21):
Where “and” joins values, the source holds several entries; their conditions need not be identical. Equal values may be shown once. Results filed as inconclusive are left out. Where a call stands in place of a potency, no number is given. Where a structure was tested more than once in an assay, its records may differ in their call. Calls of active or inactive are those of the source. Calls follow the shape of the dose curve; as a rule, active = well fitted cell-killing curve with a large enough effect in the repeat runs; inconclusive = weak or mixed curves, or effect the other way; inactive = flat fitted curve, though single readings scatter.

Assay: qHTS assay to identify small molecule that activate the aryl hydrocarbon receptor (AhR) signaling pathway - cell viability counter screen (AID 743086); also: nearly all actives have a fitted effect of over 45% in size
Conditions: HepG2-AhR-luc viability, CellTiter-Fluor, 24 h; series mostly up to 70.3 µM
Text: U.S. Tox21 Program National Center for Advancing Translational Sciences [NCATS] NIH Chemical Genomics Center [NCGC] U.S. Environmental Protection Agency [EPA] National Institutes of Environmental Health Sciences [NIEHS] National Toxicology Program [NTP] U.S. Food and Drug Administration [FDA] Tox21 Assay overview: The Aryl hydrocarbon Receptor (AhR), a member of the family of basic helix-loop-helix transcription factors, is crucial to adaptive responses to environmental changes. AhR mediates cellular responses to environmental pollutants such as aromatic hydrocarbons through induction of phase I and II enzymes but also interacts with other nuclear receptor signaling pathways A cell based HepG2-AhR-luc assay (HG2L7.5c1 cell line, developed by Dr. Michael S. Denison, University of California at Davis) was used to assess the activation of AhR. HepG2 (human hepatocellular carcinoma) cells were stably transfected with an Ah receptor-responsive firefly luciferase reporter gene plasmid containing 20 dioxin responsive elements and luciferase reporter gene. Increased luciferase activity can be used to identify the compounds that induce AhR activation. The cytotoxicity of the compounds screened against the HepG2-AhR-luc cell line was tested in parallel by measuring the cell viability using CellTiter-Fluor assay in the same wells.
Tox21 Assay Protocol Summary: 4000 cells in 5 uL/well were dispensed into white wall/solid bottom 1536-well plates using a Multidrop Combi (Thermo Fisher Scientific Inc., Waltham, MA) dispenser. After the assay plates were incubated at 37C for 5 h, 23 nL of compound or DMSO vehicle was transferred to the assay plates by a pintool station (Kalypsys, San Diego, CA). The plates were incubated at 37C for 24 hr. For cell viability measurement, 1 ul/well of CellTiter-Fluor reagent (Promega, Madison, WI) was added into the assay plates using a Flying Reagent Dispenser (FRD) (Aurora Discovery, CA),and then the assay plates were incubated at 37C for 30 min. The fluorescence intensity in the plates was measured using a ViewLux plate reader (PerkinElmer, Shelton, CT), followed by the addition of 4 uL of ONE-Glo Luciferase Assay reagent (Promega) using an FRD (Aurora Discovery). After the assay plates were incubated at room temperature for 30 min, luminescence intensity was measured using a ViewLux plate reader (Perkin Elmer).
Potency is read from the fitted curve at half-maximal effect.

Row | Structure (SMILES) | Potency
1 | CCN(CC)C(=S)[S-].CCN(CC)C(=S)[S-].[Zn+2] | inactive
2 | Cc1c(Cl)c(=O)oc2cc(OP(=O)(OCCCl)OCCCl)ccc12 | inactive
3 | N#CC(Cl)Cl | inactive
4 | CC(Cc1ccc(C(C)(C)C)cc1)CN1C[C@@H](C)O[C@@H](C)C1 (stereo not given in full) | inactive
5 | COC(=O)N(C(=O)N1CO[C@@]2(C(=O)OC)Cc3cc(Cl)ccc3C2=N1)c1ccc(OC(F)(F)F)cc1 | inactive
6 | N#C/C=C/C#N | inactive
7 | C1CCC2CCCCC2C1 (stereo not given) | inactive
8 | CCOC(=O)OC1=C(c2cc(C)ccc2C)C(=O)NC12CCC(OC)CC2 (stereo not given) | inactive
9 | CCC(C)(C)C(=O)OC1=C(c2ccc(Cl)cc2Cl)C(=O)OC12CCCCC2 | inactive
10 | CCOP(=S)(OCC)OC(Cl)C(Cl)(Cl)Cl (stereo not given) | inactive
11 | CC(=O)O[C@H]1CC[C@@]2(C)C(=CC[C@@H]3[C@@H]2CC[C@]2(C)C(=O)CC[C@@H]32)C1 | inactive
12 | Cc1cc(C)cc(OP(=O)(Oc2cc(C)cc(C)c2)Oc2cc(C)cc(C)c2)c1 | inactive
13 | O=C(O)c1cc[c]([Hg][Cl])cc1 | inactive
14 | Cc1cc(C(C)(C)c2cc(C)c(O)c(C)c2)cc(C)c1O | 52.7 µM (active)
15 | Cc1ccc(OP(=O)(Oc2ccccc2)Oc2ccccc2)cc1 | inactive
16 | CC(=O)Nc1ccc2c(c1)Cc1ccccc1-2 | inactive
17 | CCCN(CC)CC1COC2(CCC(C(C)(C)C)CC2)O1 (stereo not given) | inactive
18 | Oc1ccc(C(c2ccc(O)cc2)(C(F)(F)F)C(F)(F)F)cc1 | inactive
19 | O=[N+]([O-])c1cc(C(F)(F)F)c(Cl)c([N+](=O)[O-])c1Cl | 54.5 µM (active)
20 | O=[N+]([O-])c1c2ccccc2cc2ccccc12 | inactive

Row | Structure (SMILES) | Potency
21 | c1ccc(Nc2ccc3ccccc3c2)cc1 | inactive
22 | Cc1cc(SCc2sc(-c3ccc(C(F)(F)F)c(F)c3)nc2C)ccc1OCC(=O)O | inactive
23 | CC(C)Oc1cccc(NC(=O)c2ccccc2C(F)(F)F)c1 | inactive
24 | N#CNC#N | inactive
25 | ClC(Cl)=C(c1ccc(Cl)cc1)c1ccc(Cl)cc1 | inactive
26 | [CH3][Hg][Cl] | inactive
27 | CCCCCCCCCCCCCCCC[N+](C)(C)C | inactive and 68.6 µM (active)
28 | CC(=O)[O-].CC(=O)[O-].O.O.[Cd+2] | 2.69 µM (active)
29 | CCCOCC(=Nc1ccc(Cl)cc1C(F)(F)F)n1ccnc1 | 54.4 µM (active)
30 | CCc1nn(C)c(C(=O)NCc2ccc(C(C)(C)C)cc2)c1Cl | inactive
31 | CCCCCCCCCCCCBr | inactive
32 | C[C@@H]1O[C@@H](O[C@H]2C[C@@H](O)[C@]3(CO)[C@H]4[C@H](O)C[C@]5(C)[C@@H](C6=CC(=O)OC6)CC[C@]5(O)[C@@H]4CC[C@]3(O)C2)[C@H](O)[C@H](O)[C@H]1O | inactive
33 | CN(C)CCc1c[nH]c2ccc(O)cc12 | inactive
34 | CC(C)OS(C)(=O)=O | inactive
35 | O=[N+]([O-])O.O=[N+]([O-])O.[Cd] | 1.93 µM (active)
36 | COc1ccc(N)cc1N | 63.1 µM (active) and inactive
37 | CC(=O)c1cc(C(C)(C)C)cc2c1CCC2(C)C | inactive
38 | Oc1ccc(C(=C(Cl)Cl)c2ccc(O)cc2)cc1 | inactive
39 | O=[N+]([O-])c1ccc(Oc2ccc(C(F)(F)F)cc2[N+](=O)[O-])cc1 | inactive
40 | CN(C)[C@@H]1C(=O)C(C(N)=O)=C(O)[C@@]2(O)C(=O)C3=C(O)c4c(O)ccc(Cl)c4[C@@](C)(O)[C@H]3C[C@@H]12 | inactive
